Bioassay records as filed in PubChem BioAssay.
RE007 growth inh: less growth of the S. pombe RE007 Vpr strain | S. pombe RE007 Vpr strain, BacTiter-Glo ATP luminescence, 24 h | AID 651644 | 360,000 compounds, 0.21% hits | Potency, µM (top dose mostly 92.2 µM), actives largely listed as inhibitors; active = well fitted falling curve with a large enough effect; inconclusive = small, poorly fitted or top-dose-only effect; inactive = no such curve, though single readings can be large or run the other way; also: nearly all actives have a fitted effect of over 50% in size
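Fission yeast RE007 carrying one integrated HIV-1 vpr copy, seeded at OD 0.01 in PMG+AL medium with 23 nL pinned compound. Grown 24 h at 30 degrees; viability read by BacTiter-Glo luminescence after 5 min.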
AmpC no deterg: inhibitors of E. coli AmpC beta-lactamase without detergent | AmpC nitrocefin hydrolysis, absorbance 480 nm, 0.0001% Triton | Potency, µM (top dose mostly 57.1 µM), most hits filed as inhibitors | 330,000 compounds, 0.52% hits; also: nearly all actives have a fitted effect of over 20% in size
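AmpC (5.3 nM in the dispensed reagent) in 20 mM phosphate pH 7.0 with 0.01% (detergent screen) or 0.0001% Triton X-100 was preincubated with compounds for 15 min at room temperature. Nitrocefin was then added from an 800 uM solution, and hydrolysis was followed at 480 nm.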
Sm TGR inh: S. mansoni TGR enzyme inhibition | purified TGR, DTNB reduction, TNB absorbance 405 nm | 360,000 compounds, 3% hits | Q962Y6 | Potency, µM (titrated, usually from 114 µM), usual class: inhibitors; also: nearly all actives have a fitted effect of over 60% in size
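First, TGR (20 nM dispensed) and NADPH were mixed with compound. Second, a 15 min room-temperature incubation followed. Third, further NADPH and then DTNB were added to start the reaction. Finally, TNB absorbance was monitored kinetically.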
AmpC detergent: blocks E. coli AmpC beta-lactamase in detergent assay; P00811; Potency, µM (top dose mostly 114 µM), usual class: inhibitors; AmpC hydrolysis of nitrocefin, absorbance 480 nm, 0.01% Triton; 370,000 compounds, 0.041% hits; also: nearly all actives have a fitted effect of over 25% in size
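AmpC (5.3 nM in the dispensed reagent) in 20 mM phosphate pH 7.0 with 0.01% (detergent screen) or 0.0001% Triton X-100 was preincubated with compounds for 15 min at room temperature. Nitrocefin was then added from an 800 uM solution, and hydrolysis was followed at 480 nm.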
Giardia FBPA inh: inhibitors of Giardia lamblia fructose-1,6-bisphosphate aldolase; A8B2U2; purified Giardia FBPA; Potency, µM (doses to about 59.6 µM), usual class: inhibitors; 290,000 compounds, 0.71% hits; AID 2451; also: nearly all actives have a fitted effect of over 55% in size
Target sequence (A8B2U2 whole entry, looked up): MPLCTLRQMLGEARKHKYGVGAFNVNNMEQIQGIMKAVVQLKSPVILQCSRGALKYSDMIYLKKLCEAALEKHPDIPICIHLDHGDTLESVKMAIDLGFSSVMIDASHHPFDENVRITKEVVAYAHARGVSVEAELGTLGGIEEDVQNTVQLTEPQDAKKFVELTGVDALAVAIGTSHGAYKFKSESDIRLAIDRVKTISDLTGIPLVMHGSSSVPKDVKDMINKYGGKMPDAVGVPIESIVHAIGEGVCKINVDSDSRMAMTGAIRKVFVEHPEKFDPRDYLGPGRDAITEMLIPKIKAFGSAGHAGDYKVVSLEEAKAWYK
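40 nM FBPA preincubated 10 min at RT with compound (up to 57.5 uM final), then substrate plus GAPDH/TPI/NAD/arsenate coupling and diaphorase/resazurin added. Fluorescence read after 20 min at RT, 525/598 nm.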
Large screens that a line does not name were inactive; ! = not active in a repeat. Hits are enriched below; roughly 3.4% of the tested compounds scored in any of these assays. Unless noted, calls follow the shape of the dose curve; as a rule, active = well fitted curve in the direction sought with a large enough effect; inconclusive = small, poorly fitted or top-dose-only effect, or another doubt; inactive = no such curve, though single readings can be large; an effect the other way counts as inactive or inconclusive.

O=C(Nc1nnc(-c2ccc3c(c2)CCCC3)o1)c1ccc(Cl)cc1Cl	AmpC no deterg 35µM, AmpC detergent inconclusive, Giardia FBPA inh inconclusive
CN1CCN(C(=O)c2sc(=S)n(-c3ccccc3)c2N)CC1	AmpC detergent inconclusive, Giardia FBPA inh 5.61µM
Cc1ccsc1/C=C1\Oc2cc(O)ccc2C1=O	none (no result: AmpC no deterg, Sm TGR inh, AmpC detergent, Giardia FBPA inh)
O=C(O)CCCNC(=O)/C(=C\C=C\c1ccccc1)NC(=O)c1ccccc1Cl	Sm TGR inh 40µM
CCC1Sc2ccc(S(=O)(=O)N3CCN(c4ccccc4)CC3)cc2NC1=O (stereo not given)	none (no result: Giardia FBPA inh)
CCCSc1nc(O)c(C(c2ccc(OC)c(O)c2)c2c(O)nc(SCCC)n(C)c2=O)c(=O)n1C	AmpC no deterg inconclusive, Sm TGR inh 13µM
Cc1nn(CC(=O)Nc2cccc(O)c2)c(=O)c2ccccc12	none (no result: AmpC no deterg, Sm TGR inh, AmpC detergent, Giardia FBPA inh)
CO[C@@H]1COC(=O)[C@H](CCSC)NC(=O)C/C=C\[C@@H](C)COC(=O)[C@@H]2CCCN2C(=O)C/C=C\[C@H]1C	none (no result: RE007 growth inh, AmpC no deterg, Sm TGR inh, AmpC detergent)
CCCC(c1nnnn1C(C)(C)CC)N(CCCO)Cc1cc2cc(C)cc(C)c2[nH]c1=O (stereo not given)	AmpC detergent inconclusive
O=S(=O)(c1ccc(-c2csc(Nc3ccc(Br)cc3)n2)cc1)N1CCCC1	none
COc1ccc(CN2C(=O)NC3(CCCc4ccccc43)C2=O)cc1F (stereo not given)	none
COc1ccccc1C(=O)Nc1nc2n(n1)C(c1ccc(F)cc1)C=C(c1ccc(Cl)cc1)N2 (stereo not given)	none (no result: RE007 growth inh, AmpC no deterg, Giardia FBPA inh)
Cc1ccc(N(C)S(=O)(=O)c2nnc(NC(=O)c3ccco3)s2)cc1	Sm TGR inh inconclusive
CCCCC1=CC2=CC(=O)C(C)(OC(=O)C3CCCC3)C(=O)C2=CO1 (stereo not given)	Sm TGR inh 39.8µM, Giardia FBPA inh inconclusive
O=C(NN1C(=O)/C(=C/c2cc([N+](=O)[O-])ccc2O)SC1=S)c1ccccc1O	Sm TGR inh 35.5µM (no result: RE007 growth inh, Giardia FBPA inh)
CCOC(=O)c1c(NC(=O)CCS(=O)(=O)c2ccccc2)sc2c1CC(C)(C)NC2(C)C	Sm TGR inh 40µM (no result: Giardia FBPA inh)
COc1cccc(C(=O)NC(=S)Nc2ccccc2N2CCOCC2)c1	none (no result: Giardia FBPA inh)
O=C(NC(=S)NCCC1=CCCCC1)c1ccco1	none
CN(c1ccc(Cl)cc1)S(=O)(=O)c1nnc(NC(=O)c2ccco2)s1	Sm TGR inh 20µM! (no result: Giardia FBPA inh)
CCCN1CCC(=O)N([C@H](CSc2ccc(OC)cc2)c2ccccc2)CC1	Sm TGR inh 22µM
CCOC(=O)C1CCCN(Cc2nc3ccc([N+](=O)[O-])cc3c(=O)n2-c2ccc(OC)cc2OC)C1 (stereo not given)	Sm TGR inh inconclusive
O=C1CCC(CCc2nc3ccccc3[nH]2)(c2ccccc2)C(=O)N1 (stereo not given)	none (no result: AmpC no deterg, Sm TGR inh, AmpC detergent, Giardia FBPA inh)
C/C(=N\NC(=O)Nc1ccccc1)c1ccccc1	none
C=CCOc1c(OC)cc(/C=N/Nc2cccc(C(=O)O)c2)c(Br)c1Br	Sm TGR inh 56.2µM (no result: RE007 growth inh)
Cc1nn(-c2nc3ccccc3[nH]2)c(N)c1-c1ccccc1	RE007 growth inh 28µM
O=C(O)C1C2C=CC3(CN(Cc4ccco4)C(=O)C13)O2 (stereo not given)	Sm TGR inh inconclusive
COc1ccc(C2C(C(=O)Nc3cc(C)on3)c3ccccc3C(=O)N2C)cc1 (stereo not given)	none
O=C(c1ccco1)N1CCN(/C(=N/S(=O)(=O)c2cccs2)c2ccccc2Cl)CC1	AmpC no deterg 7.08µM
COc1ccc(NC(=O)CSc2oc(-c3ccco3)nc2S(=O)(=O)c2ccccc2)c(OC)c1	none (no result: RE007 growth inh, AmpC no deterg, Giardia FBPA inh)
Cc1ccccc1C(=O)NC(=S)NCc1ccccc1	Sm TGR inh 22.4µM, AmpC detergent inconclusive
Cc1ccc(S(=O)(=O)/N=C2/NC(=O)/C(=C/c3ccc(Br)o3)S2)cc1	Sm TGR inh 22µM, AmpC detergent inconclusive
CNc1ccc(Br)cc(C(=O)/C=C/c2ccc(Cl)cc2Cl)c1=O	Sm TGR inh 3.5µM, Giardia FBPA inh inconclusive
O=C1C2C3c4ccccc4C(c4ccccc43)C2C(=O)N1c1cccnc1 (stereo not given)	none
Cc1ccc(C(=O)ONc2ccc(N=O)cc2)cc1	RE007 growth inh 5.6µM
COCc1cc(=O)n2[nH]c(-c3ccsc3-n3c(C)ccc3C)cc2n1	Sm TGR inh inconclusive
CCOc1ccc2nc(N3CCCC(C(=O)NCCCN4CCOCC4)C3)sc2c1 (stereo not given)	AmpC no deterg 3.2µM, AmpC detergent inconclusive
COc1ccc(CNC(=O)C2CCN(c3nc4ccccc4[nH]3)CC2)cc1OC	none (no result: RE007 growth inh, AmpC no deterg, Giardia FBPA inh)
